Consider 40 sequences from the supplement of paper PMC6555819.

The test system of the assay is VDR:RXRa (NR concentration 270 nM, RXRa partner concentration 90 nM). The assay can be described thus: PBM binding z-score (relative to random genomic background probes); higher = stronger binding; sequences stand for … in GC…GCGATTGACAGCGTAGAATGAAGG
As for the experimental part: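 Protein-binding microarray (Agilent 4x180K custom design, double-stranded 60-nt probes: 5' GC cap, 34-nt variable region, 24-nt constant primer region; full probe sequence given). Purified or IVT nuclear receptor:RXRα heterodimers (3:1 NR:RXRα, mostly 270:90 nM) or homodimers were incubated for 1 h in PBS with 2% milk and no ligand, then detected with Alexa488 antibodies. Fluorescence from o1-orientation probes (~5 replicates averaged) was converted to z-scores against 500 random hg19 background probes. Variable regions are seed direct-repeat (DR0–DR5) sites, all their single-nucleotide variants and half-site ablations.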
TCTTGGAGATCAGCAGGTTAAGAAAGCTGGCCAA showed a PBM binding z-score of 0.335. Sequence ATCGAAAGGTCGAGGTGAGTATGGAGAAAGGGAA gave a PBM binding z-score of 2.59.

GCTCGTAGGACAAGGTCAGAGCTTTGTCCGTAGA: the PBM binding z-score turned out to be 1.4. In the case of CGTCAAGGTTCAAGGTAACGTAACAGAAAGCAGC, the PBM binding z-score came out at 3.05.

Sequence ACAGACAGGTGAGTGAAAGTAACTCAGCTGGACG showed a PBM binding z-score of -0.256.

In turn, GCGACTGGGGCATCCGCAGGTTACCATAACTTAA displayed a PBM binding z-score of -0.12. In the case of ATCTCTAGGTAACAAGTTCTGTGAAAGAGAGGAC, the PBM binding z-score is 0.359. In the case of CAAACTAGGTCACCGGAAGGTCAAGGTCCGCATG, the PBM binding z-score was 5.58. In the case of CGAACTACGTCAAGGACAGTGAATCTCCGCACGC it was -0.475; in that of ATATGTACGTTAAGGGTCATTCAGGTTGGTTCGC, 5.64; in that of CTACCAAGGTGAATAAGGTCGTTGATTACTATTC, 5.52. In turn, TCTTGTAGATCAGCAGGTTAAGTAAGCTGGCCAA gave a PBM binding z-score of 0.413. The sequence GCTAGCAGGCCATTTGGGTCACTCAGTGACGGGC returned a PBM binding z-score of 0.711. Sequence ATATGTAGGTTAGCTTGGGTCATTCAGACTAGGC registered a PBM binding z-score of 2.64.

CCAGACAGGTGAAAGGCAACTCAGTCTGGTACGC: the PBM binding z-score was -0.108.

On to CCTACTGGGCCACAAAGGTCATTGATGCCGATAA, for which the PBM binding z-score stood at 5.28. CCTTACGGGTCACTGACAGTTTATAGCATTTGGA: the PBM binding z-score was determined as 4.21.

The sequence CGAACTAGGTCATTGACAGGACAGTGAATAGTAA returned a PBM binding z-score of 2.2. The sequence CGTCCAAGGTCAAGTTCAGTGAAAGAGACTCGAA displayed a PBM binding z-score of 4.91. The sequence AGAACGAGGGCAATGAGTTGATAGCCCGGGTGGC returned a PBM binding z-score of 4.73.

Sequence TCATATAGGTAAAGGTGTAAGTCGAACGATATGA displayed a PBM binding z-score of 0.297.

GCAGACAGGTGAAACTCAGGTAACTCAGGGTGGC: the PBM binding z-score was -0.101. Sequence CCTATTAGTTGACCATAAGGACAACCGAAGCTCG yielded a PBM binding z-score of 1.07. On to CCTACTGGGCTATTCAGAGGTCATTGATCATATG, for which the PBM binding z-score was found to be 3.57. Sequence ATCTCTAGGTAAAGATAGTTCAGTCAATGCAAAT had a PBM binding z-score of 0.723. With ATCTCTAGGTAAGACTCATTTCAGTGAAGAACGC, the PBM binding z-score was found to be 0.308. As to ACTATTAGTTGAGACGACGGCAACCGATAGGTTG, the PBM binding z-score was -0.484. Take TAACCAAGGTGAGCTGAGGTCGTTGATCCAACTC: the PBM binding z-score was 4.26. On to TCATATAGGTAAATGCTAGATGAAAGTCCGATCT, for which the PBM binding z-score stood at 0.802.

For CGAACTAGGACAAGGACAGTGAATCTCCGCACGC, the PBM binding z-score was -0.159. In the case of ACTATTAGTTGAGACGAGGGGAACCGATAGGTTG it was -0.291; in that of ATACCAAGGTGATCGTGAGGTCGTTGCTACTAAC, 3.4. Sequence TCTTGTCGATCAAAGGTTAAGAAAGCCGAAGCCT yielded a PBM binding z-score of 1.27. Regarding CATACAGGGTCAGCTAGACCAGAGTAGGGACGGC, the PBM binding z-score was found to be 2.52. For TCATATAGGTAAAACGTGAAAGTCGGTGTGGTAA, the PBM binding z-score amounted to 0.783. Take CCTACTGGGCCAAAAAGGTCATCGATGCCGATAA: the PBM binding z-score was determined as 4.79. In turn, CAAACTAGGTCACGAAAGGTCAAAGTCGAATGAC displayed a PBM binding z-score of 6.91. In turn, ACTAGTTGGTCAGCTGAGGTGACACACAATTCGG gave a PBM binding z-score of 0.731. The result for TCTTCTAGATCAACAGGAGGTTAAGAAAGATCGA reads 0.728; that for TAGCCTATGTCATGGGCCAGTATACCACGCGAAC, -0.365.
